LMNA splice mod – LMNA splicing modulation; 0.01% of 200,000 active; Potency, µM (doses to about 46.1 µM), inactives show top-dose ratio change, negative = inhibition, usual class: inhibitors; HeLa LMNA splicing GFP/RFP minigene ratio, 48 h; active means well fitted inhibition curve with a large enough effect in the signal ratio, with a control signal flat, not every such curve was filed as active; inconclusive means small, poorly fitted or top-dose-only effect, or effect the other way, or a change in a side signal; the % refers to the signal ratio; further: on the % scale 0 is the no-effect control and ±100 the full control effect
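Read-out is the ratio of GFP to DsRed2 object intensity, acquired by 488 nm laser-scanning cytometry on HeLa lamin A-EGFP minigene reporter cells. Compound incubation 48 hrs at 37 °C in Opti-MEM with 2% FBS; DMSO 0.5% final.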
ALDH1A1 inh – ALDH1A1 (human) enzyme inhibition; P00352; Purified ALDH1A1, NADH fluorescence, propionaldehyde substrate; Potency, µM (titrated, usually from 75.3 µM), without a hit: top-dose activity, negative = inhibition, hits mostly inhibitors; 7.3% of 220,000 active; active means well fitted inhibition curve with a large enough effect, not every such curve was filed as active; inconclusive means small, poorly fitted or top-dose-only effect, or another doubt; inactive means no such curve, though single readings can be large or run the other way;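 further: plate controls were no enzyme wells and a reference inhibitor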
Target sequence (P00352 whole entry, looked up): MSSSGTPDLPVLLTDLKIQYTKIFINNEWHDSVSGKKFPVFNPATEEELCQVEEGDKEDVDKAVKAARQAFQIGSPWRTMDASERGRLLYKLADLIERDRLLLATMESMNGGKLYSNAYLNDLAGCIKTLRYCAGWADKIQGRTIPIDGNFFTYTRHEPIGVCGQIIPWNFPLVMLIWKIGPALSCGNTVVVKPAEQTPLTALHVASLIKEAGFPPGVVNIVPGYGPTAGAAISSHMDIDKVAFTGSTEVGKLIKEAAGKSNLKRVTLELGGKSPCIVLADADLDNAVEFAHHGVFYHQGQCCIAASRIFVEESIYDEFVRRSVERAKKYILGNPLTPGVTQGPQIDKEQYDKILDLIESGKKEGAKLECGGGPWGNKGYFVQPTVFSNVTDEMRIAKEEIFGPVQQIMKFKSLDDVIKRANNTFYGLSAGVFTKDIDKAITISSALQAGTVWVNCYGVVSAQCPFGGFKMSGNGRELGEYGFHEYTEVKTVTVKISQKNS
HTT aggregate – inhibitors of mutant huntingtin aggregate formation in PC12 cells | 1.1% of 220,000 active | PC12 HttQ103-GFP aggregates, Acumen cytometry, 40 h | Potency, µM (doses to about 46.1 µM), for the others: top-dose activity change, negative = inhibition, most hits filed as inhibitors; further: on the % scale 0 is the no-effect control and ±100 the full control effect; nearly all actives have a fitted effect of over 60% in size
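PC12 cells with ecdysone-inducible HTT exon1 Q103-GFP, induced by 100 nM tebufenozide, given compounds in a concentration series. GFP aggregates (1–25 um, 6 SD above background) counted in lysates by laser-scanning cytometry, 488 nm excitation.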
HPGD block – inhibitors of human 15-hydroxyprostaglandin dehydrogenase (HPGD); purified HPGD, NADH fluorescence kinetic, PGE2 substrate; Potency, µM, inactives show at the top dose activity change, negative = inhibition, usual class: inhibitors; 4.3% of 150,000 active; active means well fitted inhibition curve with a large enough effect, not every such curve was filed as active; inconclusive means small, poorly fitted or top-dose-only effect, or another doubt; inactive means no such curve, though single readings can be large or run the other way; further: on the % scale 0 is the no-effect control and ±100 the full control effect
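NADH formation kinetics: reaction with 30 uM PGE2 and 1 mM NAD+ (final), 20 nM enzyme, Tris-HCl pH 8 with Tween 20, after 15 min compound preincubation at room temperature. Fluorescence change, last versus first of five reads.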
HTT cytoprotect – protects HTT-Q103 PC12 cells, measured by ATP; PC12 HTT-Q103 induced, cytoprotection, ATP luminescence, 40 h; Potency, µM (series often up to 56.4 µM), inactives show cytoprotection (ATP increase), actives largely listed as activators; 0.14% of 230,000 active; AID 1471; further: % of control where 0% means no effect; nearly all actives have a fitted effect of over 45% in size
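Cells were plated at 1500 per well in phenol red-free DMEM with 5% equine and 5% calf serum. Tebufenozide (100 nM final) and compounds were added, then ATPlite reagent, and luminescence was read.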
Luc counter – Kinase-Glo luciferase inhibition (counter-screen); Q27757; Kinase-Glo luciferase, ATP luminescence, 8 min; Potency, µM (titrated, usually from 38.3 µM), for the others: top-dose activity change, negative = inhibition, usual class: inhibitors; 0.28% of 200,000 active; further: on the % scale 0 is the no-effect control and ±100 the full control effect; nearly all actives have a fitted effect of over 60% in size
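Inhibition of Kinase-Glo luciferase light generation was assessed at 10 uM ATP in pH 7.2 imidazole buffer, with luminescence measured after eight minutes at ambient temperature.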
Numbers without * were called inactive; [ ] = dose if it differs, or a comment. Rows were chosen to be rich in hits. Some 9% of all compounds tested hit in one or more screens of this group. Unless noted, the call rests on the fitted dose curve; in most records, active means well fitted curve in the direction sought with a large enough effect; inconclusive means small, poorly fitted or top-dose-only effect, or another doubt; inactive means no such curve, though single readings can be large; an effect the other way counts as inactive or inconclusive. Potency means the concentration at half of the fitted maximal effect.

What do the screens show for `Cc1ccc2c(c1)C(=O)C(=O)N2CC(=O)Nc1ccc(N2CCOCC2)cc1`?
ALDH1A1 inh: 8.9µM*; HTT aggregate: 14%[9.22 µM]; HTT cytoprotect: 15%[10 µM]; Luc counter: 0%

Results for CCOC(=O)c1c(NC(=O)CSc2nnc(CNc3ccc(F)cc3)o2)sc(C)c1C ?
LMNA splice mod: 8%; ALDH1A1 inh: inconclusive; HTT aggregate: -6%; HPGD block: -20%; HTT cytoprotect: -17%[10 µM]; Luc counter: 1%

How did Cc1ccccc1C(=O)Nc1ccccc1C(=O)N/N=C\c1ccco1 do in these assays?
LMNA splice mod: 6%; ALDH1A1 inh: inconclusive; HTT aggregate: 4%; HPGD block: -7%; HTT cytoprotect: -22%; Luc counter: -16%

What do the screens show for `Cc1c(C(=O)N2CCc3ccccc3C2)oc2ccc(S(=O)(=O)N3CC(C)CC(C)C3)cc12` (configuration not stated)?
LMNA splice mod: inconclusive; ALDH1A1 inh: 1%; HTT aggregate: -22%; HPGD block: -15%; HTT cytoprotect: 0%[10 µM]; Luc counter: 0%

How did CC1CCN(C(=S)c2cn(Cc3ccccc3F)c3ccccc23)CC1 do in these assays?
LMNA splice mod: inconclusive; ALDH1A1 inh: 14µM*; HTT aggregate: 16µM*; HPGD block: -11%; HTT cytoprotect: -36%; Luc counter: -6%

What do the screens show for `O=C1c2cccc3c([N+](=O)[O-])ccc(c23)C(=O)N1c1nccs1`?
LMNA splice mod: inconclusive; ALDH1A1 inh: -13%; HTT aggregate: 13µM*; HPGD block: -1%; HTT cytoprotect: -100%; Luc counter: -4%

How did O=C1CC(N2CCC(c3nc4ccccc4[nH]3)CC2)C(=O)N1c1ccccc1F (configuration not stated) do in these assays?
LMNA splice mod: -11%[46 µM]; ALDH1A1 inh: 10µM*; HTT aggregate: 9%; HTT cytoprotect: -16%; Luc counter: -1%

How did COc1ccc(OC)c(C2=NOC(C(=O)NCCN3CCOCC3)C2)c1 (configuration not stated) do in these assays?
LMNA splice mod: -8%; ALDH1A1 inh: -4%; HTT aggregate: -15%; HPGD block: inconclusive; HTT cytoprotect: 15%[10 µM]; Luc counter: 3%

What do the screens show for `O=C(C1=C(O)C(=O)N(c2ncccn2)C1c1ccc(Cl)cc1)c1ccco1` (configuration not stated)?
LMNA splice mod: -2%; ALDH1A1 inh: inconclusive; HTT aggregate: 11%; HPGD block: -13%; HTT cytoprotect: -6%; Luc counter: 2%

Results for COc1ccc(Cl)cc1NC(=S)NCCO ?
LMNA splice mod: 15%[46 µM]; ALDH1A1 inh: 13%; HTT aggregate: -4%[9.22 µM]; HTT cytoprotect: 9%[10 µM]; Luc counter: -2%

Results for Cc1ccc(/C=C/C(=O)Nc2cccnc2)o1 ?
LMNA splice mod: 1%; ALDH1A1 inh: 10µM*; HTT aggregate: -7%; HPGD block: 22µM*; Luc counter: -2%

Results for O=C(CSc1nnc(-c2c[nH]c3ccccc23)o1)N1CCCCC1 ?
LMNA splice mod: inconclusive; ALDH1A1 inh: inconclusive; HTT aggregate: 7%; HPGD block: 28µM*; HTT cytoprotect: -35%; Luc counter: -1%

How did COc1ccc2nc(NC(=O)c3cc(C)oc3C)sc2c1 do in these assays?
LMNA splice mod: 7%; ALDH1A1 inh: -8%; HTT aggregate: 1%; HPGD block: inconclusive; HTT cytoprotect: -11%[10 µM]; Luc counter: 13µM*

Results for Cc1ccc(C(C[N+](=O)[O-])n2nc(C)cc2C)cc1 (configuration not stated) ?
LMNA splice mod: 6%; ALDH1A1 inh: inconclusive; HTT aggregate: -6%; HPGD block: 16µM*; HTT cytoprotect: 5%; Luc counter: -7%

How did COC(=O)[C@@]1(Cc2ccc(OC)cc2)[C@H]2c3cc(C(=O)N(C)C)n(CCO)c3C[C@H]2CN1C(=O)c1ccccc1 do in these assays?
ALDH1A1 inh: -7%; HPGD block: -7%; HTT cytoprotect: -6%; Luc counter: 2%

What do the screens show for `OCCN(CCO)c1ncnc2nc[nH]c12`?
ALDH1A1 inh: 17%[13.5 µM]; HPGD block: -12%; HTT cytoprotect: -5%[10 µM]; Luc counter: -7%[7.66 µM]

What do the screens show for `COc1ncnc2c1oc1nc(CC(C)C)c3c(c12)CC(C)(C)OC3`?
LMNA splice mod: -8%; ALDH1A1 inh: 1µM*; HTT aggregate: -8%; HPGD block: -9%; HTT cytoprotect: -23%; Luc counter: -5%

How did CCn1c(CNC(=O)COc2ccc(C(C)C)cc2)nnc1SCC(=O)Nc1ccc(F)cc1 do in these assays?
LMNA splice mod: -4%; ALDH1A1 inh: 28µM*; HTT aggregate: -7%; HPGD block: -12%; HTT cytoprotect: -21%; Luc counter: 0%

Results for CCn1c(CNC(=O)c2ccccc2F)nnc1SCC(=O)NC1CCCCC1 ?
LMNA splice mod: 9%[46 µM]; ALDH1A1 inh: 4%; HTT aggregate: 32%[9.22 µM]; HTT cytoprotect: 20%[10 µM]; Luc counter: -5%

How did COC(=O)c1ccc(-c2noc(CN3C[C@H]4CC[C@H]3C4)n2)cc1 do in these assays?
ALDH1A1 inh: inconclusive; HTT aggregate: -9%[9.22 µM]; HTT cytoprotect: -1%[10 µM]

How did O=C(CSc1cccc[n+]1[O-])NCC1CCCCC1 do in these assays?
ALDH1A1 inh: 1%; HTT aggregate: -7%; HTT cytoprotect: 7%; Luc counter: 0%

How did COc1cc(OC)cc(C(=O)NCC2CCCO2)c1 (configuration not stated) do in these assays?
LMNA splice mod: -2%; ALDH1A1 inh: -2%; HTT aggregate: 8%; HPGD block: 25µM*; HTT cytoprotect: 25%; Luc counter: 1%

What do the screens show for `CN(c1ccc(OCC(=O)N2CCN(c3ccc(F)cc3)CC2)cc1)S(=O)(=O)c1cccs1`?
LMNA splice mod: 19%[9.22 µM]; ALDH1A1 inh: -4%; HTT aggregate: inconclusive; HTT cytoprotect: -15%; Luc counter: -2%

Results for CCc1ccc(NC(=O)c2c(C(=O)Nc3ccccc3)sc3nc(C)cc(=O)n23)cc1 ?
LMNA splice mod: inconclusive; ALDH1A1 inh: 0.89µM*; HTT aggregate: 11%; HTT cytoprotect: 10%[10 µM]; Luc counter: 0%

Results for CC1=Nn2c(nnc2-c2ccccc2Cl)SC1 ?
LMNA splice mod: 2%; ALDH1A1 inh: -11%; HTT aggregate: 12%; HPGD block: 25µM*; HTT cytoprotect: -5%[0.074 µM]; Luc counter: 0%

What do the screens show for `CC(OC(=O)C1CCN(S(=O)(=O)c2ccccc2)CC1)C(=O)Nc1ncc(Cl)cc1Cl` (configuration not stated)?
LMNA splice mod: -1%; ALDH1A1 inh: inconclusive; HTT aggregate: -7%; HPGD block: -11%; HTT cytoprotect: -8%; Luc counter: -1%

How did O=C(/C=C/c1ccc(Cl)cc1)c1cccnc1 do in these assays?
LMNA splice mod: inconclusive; ALDH1A1 inh: -12%; HTT aggregate: 15%[9.22 µM]; HPGD block: -13%; HTT cytoprotect: -29%; Luc counter: 1%

Compound activity from PubChem.
